# The supplement of paper PMC11001985
# Values without a mark were called inactive.
# Compound: C#CCNC(=O)CCSSCCC(=O)NCCc1ccc(C=O)c(C=O)c1
# Assay: lysine labeling ratio R10:1 (500 µM / 50 µM probe), SILAC-ABPP in living cells; higher = lower intrinsic lysine reactivity toward the probe, active = 2 or less
# Conditions: HeLa; probe concentrations 500 vs 50 µM
# In short: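 In PBS at room temperature, living HeLa cells grown with SILAC light or heavy labels were treated with 50 µM or 500 µM of an alkyne-tagged, disulfide-linked lysine probe, with label swaps in both directions. Analysis was by LC-MS/MS on a TIMS-TOF Pro after click to biotin-azide, neutravidin capture and DTT release. For each lysine, R is the median across forward and reverse replicates of the filtered median high-probe/low-probe MS1 peptide ratio, capped at 20.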
# Chain of UniProt P55072 (P55072 whole entry, looked up): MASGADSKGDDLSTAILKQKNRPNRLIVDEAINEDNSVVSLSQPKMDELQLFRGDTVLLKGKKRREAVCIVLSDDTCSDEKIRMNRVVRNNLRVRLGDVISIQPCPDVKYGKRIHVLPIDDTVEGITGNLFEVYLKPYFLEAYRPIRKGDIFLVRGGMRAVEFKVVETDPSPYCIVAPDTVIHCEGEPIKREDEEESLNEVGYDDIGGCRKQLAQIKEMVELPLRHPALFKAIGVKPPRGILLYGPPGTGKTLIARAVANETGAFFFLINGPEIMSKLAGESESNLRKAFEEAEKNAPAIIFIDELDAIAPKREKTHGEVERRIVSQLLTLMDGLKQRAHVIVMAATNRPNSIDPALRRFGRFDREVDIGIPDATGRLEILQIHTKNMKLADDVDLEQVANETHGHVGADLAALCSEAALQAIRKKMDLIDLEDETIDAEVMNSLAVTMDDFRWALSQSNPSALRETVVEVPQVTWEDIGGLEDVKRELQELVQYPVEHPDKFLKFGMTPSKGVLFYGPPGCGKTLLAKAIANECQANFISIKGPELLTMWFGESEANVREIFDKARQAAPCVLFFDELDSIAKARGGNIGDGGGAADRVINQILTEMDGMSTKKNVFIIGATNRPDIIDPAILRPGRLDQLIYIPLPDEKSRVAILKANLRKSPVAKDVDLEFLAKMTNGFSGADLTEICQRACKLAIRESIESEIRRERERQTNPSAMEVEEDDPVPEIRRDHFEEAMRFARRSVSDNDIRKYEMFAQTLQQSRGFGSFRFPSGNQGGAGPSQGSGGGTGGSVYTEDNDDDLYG
# Chain of UniProt P00533 (P00533 whole entry): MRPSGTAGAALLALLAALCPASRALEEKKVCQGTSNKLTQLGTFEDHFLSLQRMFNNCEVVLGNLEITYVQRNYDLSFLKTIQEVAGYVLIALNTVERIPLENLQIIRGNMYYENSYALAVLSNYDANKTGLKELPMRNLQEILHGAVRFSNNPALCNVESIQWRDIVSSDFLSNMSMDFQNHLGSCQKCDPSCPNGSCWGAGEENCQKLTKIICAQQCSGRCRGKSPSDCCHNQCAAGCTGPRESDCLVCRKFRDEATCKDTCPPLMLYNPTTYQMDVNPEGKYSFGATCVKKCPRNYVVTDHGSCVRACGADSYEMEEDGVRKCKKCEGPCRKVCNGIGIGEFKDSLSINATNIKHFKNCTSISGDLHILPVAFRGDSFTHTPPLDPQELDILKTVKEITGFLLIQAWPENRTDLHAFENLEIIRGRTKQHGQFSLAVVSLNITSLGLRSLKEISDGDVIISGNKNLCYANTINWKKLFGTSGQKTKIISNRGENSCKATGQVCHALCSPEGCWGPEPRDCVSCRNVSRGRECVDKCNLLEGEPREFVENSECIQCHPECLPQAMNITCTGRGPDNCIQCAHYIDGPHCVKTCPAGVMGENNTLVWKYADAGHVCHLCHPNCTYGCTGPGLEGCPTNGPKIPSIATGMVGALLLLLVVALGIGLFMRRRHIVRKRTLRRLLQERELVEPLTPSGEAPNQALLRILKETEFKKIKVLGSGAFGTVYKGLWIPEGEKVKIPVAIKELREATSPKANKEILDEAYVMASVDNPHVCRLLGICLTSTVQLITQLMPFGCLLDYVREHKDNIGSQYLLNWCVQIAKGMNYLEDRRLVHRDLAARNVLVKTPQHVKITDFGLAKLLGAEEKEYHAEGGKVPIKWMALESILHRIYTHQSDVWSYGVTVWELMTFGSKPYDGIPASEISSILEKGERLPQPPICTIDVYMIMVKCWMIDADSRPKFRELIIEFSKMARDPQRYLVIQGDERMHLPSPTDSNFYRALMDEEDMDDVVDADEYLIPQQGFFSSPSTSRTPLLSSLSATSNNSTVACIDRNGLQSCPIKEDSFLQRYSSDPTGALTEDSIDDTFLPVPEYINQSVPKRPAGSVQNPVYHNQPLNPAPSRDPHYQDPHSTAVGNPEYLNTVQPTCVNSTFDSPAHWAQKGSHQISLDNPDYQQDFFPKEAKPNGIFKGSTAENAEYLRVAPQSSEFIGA
# Chain of UniProt P17844 (P17844 whole entry): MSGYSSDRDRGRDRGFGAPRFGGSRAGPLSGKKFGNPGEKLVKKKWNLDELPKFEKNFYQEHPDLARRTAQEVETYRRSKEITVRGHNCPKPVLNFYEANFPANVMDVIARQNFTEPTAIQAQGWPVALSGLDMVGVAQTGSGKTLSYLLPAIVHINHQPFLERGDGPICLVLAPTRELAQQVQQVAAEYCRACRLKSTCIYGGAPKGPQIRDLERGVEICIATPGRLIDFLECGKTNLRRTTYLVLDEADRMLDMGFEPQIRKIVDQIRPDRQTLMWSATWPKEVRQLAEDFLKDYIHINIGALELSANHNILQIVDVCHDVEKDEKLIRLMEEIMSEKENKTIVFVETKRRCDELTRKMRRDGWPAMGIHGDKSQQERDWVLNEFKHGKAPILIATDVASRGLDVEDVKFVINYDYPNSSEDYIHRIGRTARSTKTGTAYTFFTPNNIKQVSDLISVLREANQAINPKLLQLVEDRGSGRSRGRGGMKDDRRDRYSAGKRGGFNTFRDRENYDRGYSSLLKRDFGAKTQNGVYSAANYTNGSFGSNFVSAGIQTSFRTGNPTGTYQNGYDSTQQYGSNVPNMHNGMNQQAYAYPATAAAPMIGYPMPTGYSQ
# Chain of UniProt Q9UJZ1 (Q9UJZ1 whole entry): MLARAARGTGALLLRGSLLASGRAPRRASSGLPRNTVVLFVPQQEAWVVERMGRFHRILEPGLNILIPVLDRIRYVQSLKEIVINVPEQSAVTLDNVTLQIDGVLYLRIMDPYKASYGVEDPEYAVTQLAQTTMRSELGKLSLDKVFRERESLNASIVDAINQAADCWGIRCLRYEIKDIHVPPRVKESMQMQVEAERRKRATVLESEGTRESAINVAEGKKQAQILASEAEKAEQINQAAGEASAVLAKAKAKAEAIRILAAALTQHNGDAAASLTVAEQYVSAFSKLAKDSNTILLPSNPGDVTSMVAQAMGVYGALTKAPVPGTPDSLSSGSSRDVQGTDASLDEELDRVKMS
# Chain of UniProt P06756 (P06756 whole entry): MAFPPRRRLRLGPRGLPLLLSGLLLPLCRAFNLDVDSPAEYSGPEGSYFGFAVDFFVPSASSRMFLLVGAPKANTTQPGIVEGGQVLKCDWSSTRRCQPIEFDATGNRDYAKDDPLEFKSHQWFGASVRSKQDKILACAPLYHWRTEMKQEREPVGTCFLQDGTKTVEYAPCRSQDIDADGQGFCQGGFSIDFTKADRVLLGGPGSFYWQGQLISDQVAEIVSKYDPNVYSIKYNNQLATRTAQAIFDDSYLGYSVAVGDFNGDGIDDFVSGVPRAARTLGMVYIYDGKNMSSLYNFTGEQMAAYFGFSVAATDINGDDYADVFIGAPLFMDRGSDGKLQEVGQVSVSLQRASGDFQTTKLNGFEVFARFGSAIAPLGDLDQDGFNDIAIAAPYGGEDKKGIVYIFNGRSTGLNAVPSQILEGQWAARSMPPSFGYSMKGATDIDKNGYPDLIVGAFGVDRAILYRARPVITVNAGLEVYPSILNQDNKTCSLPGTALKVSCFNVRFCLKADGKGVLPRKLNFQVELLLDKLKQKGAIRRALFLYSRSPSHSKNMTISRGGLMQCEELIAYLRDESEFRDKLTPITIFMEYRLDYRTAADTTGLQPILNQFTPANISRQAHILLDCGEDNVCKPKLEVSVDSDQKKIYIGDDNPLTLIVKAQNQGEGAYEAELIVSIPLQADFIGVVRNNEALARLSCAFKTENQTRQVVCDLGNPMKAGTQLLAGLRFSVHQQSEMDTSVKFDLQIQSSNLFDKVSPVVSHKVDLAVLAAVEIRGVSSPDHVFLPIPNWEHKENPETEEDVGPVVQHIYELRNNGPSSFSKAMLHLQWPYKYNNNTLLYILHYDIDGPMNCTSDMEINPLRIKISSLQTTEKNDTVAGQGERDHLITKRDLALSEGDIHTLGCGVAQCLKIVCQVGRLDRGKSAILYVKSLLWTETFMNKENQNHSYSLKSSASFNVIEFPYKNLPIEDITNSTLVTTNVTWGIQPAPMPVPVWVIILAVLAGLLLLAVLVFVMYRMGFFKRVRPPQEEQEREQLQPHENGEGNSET
# Chain of UniProt Q9Y624 (Q9Y624 whole entry, stated change not applied): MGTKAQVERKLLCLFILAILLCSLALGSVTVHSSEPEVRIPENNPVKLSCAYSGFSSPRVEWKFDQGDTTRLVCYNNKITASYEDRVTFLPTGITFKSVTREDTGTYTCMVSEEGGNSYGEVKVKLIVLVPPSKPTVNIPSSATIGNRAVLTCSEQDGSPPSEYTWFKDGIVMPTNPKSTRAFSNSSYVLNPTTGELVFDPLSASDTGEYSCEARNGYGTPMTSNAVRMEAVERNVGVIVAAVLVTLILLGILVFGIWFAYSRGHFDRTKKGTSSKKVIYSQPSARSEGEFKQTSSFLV
# Chain of UniProt P26599 (P26599 whole entry): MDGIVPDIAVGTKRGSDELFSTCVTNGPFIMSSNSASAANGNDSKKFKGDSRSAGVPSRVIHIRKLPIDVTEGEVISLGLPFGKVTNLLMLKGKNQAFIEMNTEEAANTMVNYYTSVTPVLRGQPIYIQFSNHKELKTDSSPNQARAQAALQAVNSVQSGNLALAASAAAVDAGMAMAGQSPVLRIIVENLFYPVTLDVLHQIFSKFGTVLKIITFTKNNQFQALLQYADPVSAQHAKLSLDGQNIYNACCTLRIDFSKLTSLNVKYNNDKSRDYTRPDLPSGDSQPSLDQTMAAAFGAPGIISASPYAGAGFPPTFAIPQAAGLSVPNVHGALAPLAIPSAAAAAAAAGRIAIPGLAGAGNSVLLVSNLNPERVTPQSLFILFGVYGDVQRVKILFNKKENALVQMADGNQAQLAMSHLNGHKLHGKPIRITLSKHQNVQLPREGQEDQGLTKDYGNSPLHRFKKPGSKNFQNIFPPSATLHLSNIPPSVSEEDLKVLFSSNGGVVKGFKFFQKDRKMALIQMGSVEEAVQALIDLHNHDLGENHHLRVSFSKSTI
row,Target,lysine labeling ratio R10:1
1,UniProt P14618 (lysine site: K367),3.33
2,UniProt P55072 (lysine site: K236),2.76
3,UniProt P55285 (lysine site: K418),1.1 (active)
4,GPC1 (lysine site: K383) (UniProt P35052),1.73 (active)
5,ITGB1 (lysine site: K134) (UniProt P05556),1.83 (active)
6,TXNRD1 (lysine site: K245) (UniProt Q16881),7.79
7,PTBP1 (lysine site: K137) (UniProt P26599),3.2
8,FAT1 (lysine site: K369) (UniProt Q14517),1.01 (active)
9,UniProt P55072 (lysine site: K658),6.64
10,ACTN4 (lysine site: K331) (UniProt O43707),1.71 (active)
11,CCT8 (lysine site: K440) (UniProt P50990),2.29
12,CD63 (lysine site: K162) (UniProt P08962),4.92
13,DYNC1H1 (lysine site: K371) (UniProt Q14204),1.14 (active)
14,UniProt Q15149 (lysine site: K581),3.7
15,CTTN (lysine site: K184) (UniProt Q14247),1.5 (active)
16,ITGAV (lysine site: K165) (UniProt P06756),10.3
17,EGFR (lysine site: K328) (UniProt P00533),3.46
18,HSP90B1 (lysine site: K75) (UniProt P14625),1.47 (active)
19,DDX5 (lysine site: K490) (UniProt P17844),5.18
20,UniProt Q9UHN6 (lysine site: K856),0.771 (active)

row,Target,lysine labeling ratio R10:1
1,HNRNPM (lysine site: K388) (UniProt P52272),6.02
2,CKAP4 (lysine site: K339) (UniProt Q07065),1.14 (active)
3,ATP1B1 (lysine site: K113) (UniProt P05026),1.86 (active)
4,CFL1 (lysine site: K78) (UniProt P23528),1.61 (active)
5,EPHA5 (lysine site: K194) (UniProt P54756),2.4
6,UniProt P08240 (lysine site: K220),2.1
7,UniProt Q15303 (lysine site: K109),1.9 (active)
8,FLNA (lysine site: K837) (UniProt P21333),4.31
9,HNRNPL (lysine site: K302) (UniProt P14866),1.66 (active)
10,ACTBL2 (lysine site: K114) (UniProt Q562R1),1.15 (active)
11,SERBP1 (lysine site: K72) (UniProt Q8NC51),1.17 (active)
12,IGF2R (lysine site: K1873) (UniProt P11717),0.826 (active)
13,ROBO1 (lysine site: K316) (UniProt Q9Y6N7),6.23
14,PGRMC1 (lysine site: K105) (UniProt O00264),2.63
15,YWHAQ (lysine site: K80) (UniProt P27348),3.11
16,FLOT2 (lysine site: K132) (UniProt Q14254),2.82
17,STOML2 (lysine site: K254) (UniProt Q9UJZ1),5.22
18,UniProt Q92729 (lysine site: K440),1.22 (active)
19,ACTR3 (lysine site: K42) (UniProt P61158),1.04 (active)
20,F11R (lysine site: K178) (UniProt Q9Y624),5.39
